PubChem BioAssay AID588689 (Southern Research Specialized Biocontainment Screening …, 2011)
In all, about 340,000 compounds went through this assay and about 1,000 (0.29%) were called active. Rule as the data show it: inconclusive = inhibition above about 29% without an active follow-up result; inactive = below that. Not all results are given here. Potency and affinity values are given separately.

Target: Genome polyprotein (Dengue virus type 2 (strain 16681-PDK53)) (UniProt P29991)
Assay: flavivirus cap methylation enzyme inhibition – biochemical, confirmation dose response, primary screen (AID 588689)
Settings: Dengue-2 NS5 methyltransferase capping enzyme assay, at 25 µM, stronger effect = higher value

Chain of Genome polyprotein (Dengue virus type 2 (strain 16681-PDK53)) (P29991 whole entry, looked up): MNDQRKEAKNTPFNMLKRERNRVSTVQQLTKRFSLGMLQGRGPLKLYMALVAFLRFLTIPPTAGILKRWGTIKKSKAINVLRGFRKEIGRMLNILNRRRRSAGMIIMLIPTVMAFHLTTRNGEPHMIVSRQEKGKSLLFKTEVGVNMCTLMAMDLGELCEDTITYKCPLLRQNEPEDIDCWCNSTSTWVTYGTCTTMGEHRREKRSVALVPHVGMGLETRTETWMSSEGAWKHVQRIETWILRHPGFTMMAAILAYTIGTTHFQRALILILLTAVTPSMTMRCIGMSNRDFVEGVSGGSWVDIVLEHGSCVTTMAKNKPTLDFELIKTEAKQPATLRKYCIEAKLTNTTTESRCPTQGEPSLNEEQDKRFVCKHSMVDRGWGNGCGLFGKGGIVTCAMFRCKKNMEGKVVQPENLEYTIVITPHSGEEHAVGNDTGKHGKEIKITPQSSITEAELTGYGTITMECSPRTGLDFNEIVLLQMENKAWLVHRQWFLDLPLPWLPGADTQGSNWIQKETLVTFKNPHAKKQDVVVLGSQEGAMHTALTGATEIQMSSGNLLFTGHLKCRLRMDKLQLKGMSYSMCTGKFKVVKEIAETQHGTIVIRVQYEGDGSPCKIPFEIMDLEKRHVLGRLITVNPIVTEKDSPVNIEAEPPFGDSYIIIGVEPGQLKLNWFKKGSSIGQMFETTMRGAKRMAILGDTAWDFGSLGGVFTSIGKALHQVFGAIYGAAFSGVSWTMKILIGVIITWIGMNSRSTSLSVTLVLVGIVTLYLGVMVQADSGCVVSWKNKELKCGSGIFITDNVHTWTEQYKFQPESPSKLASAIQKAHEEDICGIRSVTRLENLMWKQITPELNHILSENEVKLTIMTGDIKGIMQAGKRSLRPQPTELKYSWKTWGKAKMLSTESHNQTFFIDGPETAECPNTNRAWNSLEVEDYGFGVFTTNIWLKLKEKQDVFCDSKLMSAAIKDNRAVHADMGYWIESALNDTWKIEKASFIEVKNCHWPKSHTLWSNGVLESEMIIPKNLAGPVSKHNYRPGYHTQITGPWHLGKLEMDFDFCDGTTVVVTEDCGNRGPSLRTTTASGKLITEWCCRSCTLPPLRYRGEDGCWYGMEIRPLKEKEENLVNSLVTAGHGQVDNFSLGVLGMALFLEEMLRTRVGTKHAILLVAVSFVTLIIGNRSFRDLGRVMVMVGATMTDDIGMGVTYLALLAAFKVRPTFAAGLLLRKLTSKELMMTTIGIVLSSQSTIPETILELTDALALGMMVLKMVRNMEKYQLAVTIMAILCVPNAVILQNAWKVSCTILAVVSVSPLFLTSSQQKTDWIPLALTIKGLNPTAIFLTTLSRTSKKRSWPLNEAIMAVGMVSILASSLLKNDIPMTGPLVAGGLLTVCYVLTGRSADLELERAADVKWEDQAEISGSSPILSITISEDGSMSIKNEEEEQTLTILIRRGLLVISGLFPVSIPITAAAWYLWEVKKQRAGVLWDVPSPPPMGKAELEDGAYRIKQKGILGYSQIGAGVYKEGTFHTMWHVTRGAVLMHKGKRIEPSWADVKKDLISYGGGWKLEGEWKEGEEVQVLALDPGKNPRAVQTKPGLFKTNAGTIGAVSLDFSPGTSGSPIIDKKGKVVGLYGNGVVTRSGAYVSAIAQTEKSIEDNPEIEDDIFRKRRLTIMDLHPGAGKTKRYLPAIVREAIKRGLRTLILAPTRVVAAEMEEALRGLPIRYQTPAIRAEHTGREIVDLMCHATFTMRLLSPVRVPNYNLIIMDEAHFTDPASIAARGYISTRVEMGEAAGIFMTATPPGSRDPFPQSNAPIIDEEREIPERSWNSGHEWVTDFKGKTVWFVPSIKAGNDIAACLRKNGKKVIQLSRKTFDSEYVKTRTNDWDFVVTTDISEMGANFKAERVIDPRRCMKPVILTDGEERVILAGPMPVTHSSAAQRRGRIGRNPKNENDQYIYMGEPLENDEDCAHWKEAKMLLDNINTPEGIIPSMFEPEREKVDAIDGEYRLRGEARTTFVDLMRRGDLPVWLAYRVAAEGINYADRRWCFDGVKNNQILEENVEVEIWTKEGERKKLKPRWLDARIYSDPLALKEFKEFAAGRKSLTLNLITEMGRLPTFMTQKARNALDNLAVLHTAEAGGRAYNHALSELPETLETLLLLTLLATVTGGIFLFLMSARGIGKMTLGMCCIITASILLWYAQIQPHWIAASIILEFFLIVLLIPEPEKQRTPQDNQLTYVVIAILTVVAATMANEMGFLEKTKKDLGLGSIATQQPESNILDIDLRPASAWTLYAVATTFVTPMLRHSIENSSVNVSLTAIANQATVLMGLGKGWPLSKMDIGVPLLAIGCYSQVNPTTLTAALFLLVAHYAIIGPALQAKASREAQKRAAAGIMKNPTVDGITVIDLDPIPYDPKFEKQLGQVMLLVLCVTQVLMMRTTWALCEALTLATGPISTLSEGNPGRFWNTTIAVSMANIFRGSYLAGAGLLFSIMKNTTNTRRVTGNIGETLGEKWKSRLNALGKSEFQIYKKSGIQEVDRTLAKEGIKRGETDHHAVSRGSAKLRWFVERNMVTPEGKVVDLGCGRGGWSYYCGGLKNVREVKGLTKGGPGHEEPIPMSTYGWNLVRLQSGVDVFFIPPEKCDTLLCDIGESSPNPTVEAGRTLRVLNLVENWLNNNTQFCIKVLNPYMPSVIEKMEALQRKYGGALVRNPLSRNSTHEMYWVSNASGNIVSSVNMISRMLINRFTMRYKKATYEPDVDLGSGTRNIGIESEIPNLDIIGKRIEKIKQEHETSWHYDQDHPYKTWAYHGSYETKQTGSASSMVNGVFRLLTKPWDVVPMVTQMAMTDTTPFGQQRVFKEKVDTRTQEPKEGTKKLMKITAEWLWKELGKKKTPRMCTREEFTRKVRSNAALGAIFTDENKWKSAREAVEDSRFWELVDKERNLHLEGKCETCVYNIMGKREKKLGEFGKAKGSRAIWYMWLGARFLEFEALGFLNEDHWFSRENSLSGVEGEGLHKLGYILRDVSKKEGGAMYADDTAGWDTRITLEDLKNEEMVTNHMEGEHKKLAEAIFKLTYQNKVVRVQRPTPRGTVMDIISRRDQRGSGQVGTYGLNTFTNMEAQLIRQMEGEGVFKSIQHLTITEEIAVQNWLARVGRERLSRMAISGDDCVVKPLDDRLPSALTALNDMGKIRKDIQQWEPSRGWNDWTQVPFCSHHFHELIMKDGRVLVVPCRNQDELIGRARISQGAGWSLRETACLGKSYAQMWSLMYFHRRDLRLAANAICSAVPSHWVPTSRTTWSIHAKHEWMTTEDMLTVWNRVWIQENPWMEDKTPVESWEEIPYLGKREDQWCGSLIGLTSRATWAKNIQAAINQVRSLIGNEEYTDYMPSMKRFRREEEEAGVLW

| SMILES | inhibition | inhibition (measured here: pilot screen replicate inhibition) |
| --- | --- | --- |
| COc1ccc(/C=N/NC(=O)c2nn(-c3ccc(Cl)cc3)c(=O)c3c(N)scc23)cc1 | 65.9% (inactive) | 10.3% |
| Cc1ccc2c(c1)NC(=O)c1cccnc1N2 | -0.54% (inactive) | – |
| Cc1nnc(SC(C)C(=O)N(C)C2CCCCC2)n1N (configuration not stated) | -0.37% (inactive) | – |
| CCOc1cc(C(=O)NCCC(=O)N2CCC3(CC2)NCCc2[nH]cnc23)cc(OCC)c1OCC | -6.21% (inactive) | – |
| CCCCN1CC[C@H]2C=CC[C@@H](C(=O)N3CCN(c4ccccc4)CC3)[C@H]2C1=O | -5.46% (inactive) | – |
| Cc1ccc(-n2nc(CN3CCOCC3)c(-c3ccccc3)c2N)cc1Cl | -2.18% (inactive) | – |
| O=Cc1cc(N=Nc2ccc(S(=O)(=O)O)cc2)ccc1O | 14.6% (inactive) | – |
| O=Cc1cc(N=Nc2ccccc2Cl)ccc1O | 11.1% (inactive) | – |
| COc1ccc(/C=C2/C(=O)N(c3c(F)c(F)c(F)c(F)c3F)N=C2C)cc1 | 27.1% (inactive) | – |
| CCOC(=O)c1sc(Nc2ccc(OCC)cc2)nc1C | -9.95% (inactive) | – |
| Cc1ccc(NC(=C(C#N)C#N)c2ccccc2)cc1 | 6.86% (inactive) | – |
| O=C1C(=O)N(CCCn2ccnc2)C(c2ccc([N+](=O)[O-])cc2)/C1=C(\O)c1ccc2c(c1)OCCO2 (configuration not stated) | -1.86% (inactive) | – |
| O=C(C[C@@H]1C/C=C\C[C@H](Cc2ccc(F)cc2)C(=O)OCCNC1=O)N[C@H](CO)Cc1ccccc1 | -4.01% (inactive) | – |
| O=[N+]([O-])c1cc(Br)cc(C=Nc2ccc3c(c2)OCO3)c1O | 17.9% (inactive) | – |
| O=[N+]([O-])c1ccc(O)c(C=Nc2ccc3c(c2)OCCO3)c1 | 2.55% (inactive) | – |
| O=C(O)c1ccc(NC2OC[C@@H](O)[C@H](O)[C@H]2O)cc1 (some centres not stated) | 1.47% (inactive) | – |
| CC(=O)Nc1ccc(S(=O)(=O)NC2CC(=O)N(c3ccc(C)c(C)c3)C2)cc1 (configuration not stated) | -8.06% (inactive) | – |
| CCCCn1c(N)c(N(CCC(C)C)C(=O)CCCc2nc3ccccc3s2)c(=O)[nH]c1=O | 0.96% (inactive) | – |
| CCCSc1nc(O)c(C2OC(=O)c3c2ccc(OC)c3OC)c(=O)n1C (configuration not stated) | 4.42% (inactive) | – |
| CCSc1nc(O)c(C2OC(=O)c3c2ccc(OC)c3OC)c(=O)n1-c1ccccc1 (configuration not stated) | -0.81% (inactive) | – |
| Cc1ccc(CNC(=O)Cn2c(=O)c3sccc3n(Cc3ccc([N+](=O)[O-])cc3)c2=O)cc1 | -4.46% (inactive) | – |
| COc1cc2c(cc1C1C(C#N)=C(N)OC3=C1C(=O)CC(C)(C)C3)OCO2 (configuration not stated) | 2.7% (inactive) | – |
| COc1ccc(C(C(=O)NC(C)(C)C)N(C(=O)CNC(=O)c2cccs2)c2cccnc2)cc1OC (configuration not stated) | 0.81% (inactive) | – |
| CCOC(=O)C1CCN(c2c(NCCCN(CC)c3ccccc3)c(=O)c2=O)CC1 | -1.39% (inactive) | – |
| CCN(CCCNC(=O)C1CCN(S(=O)(=O)CC)CC1)c1ccccc1 | 0% (inactive) | – |
| N#Cc1c(NC(=O)C(=O)NCCCN2CCOCC2)sc2c1CCC2 | -10.5% (inactive) | – |

| SMILES | inhibition | inhibition (measured here: pilot screen replicate inhibition) |
| --- | --- | --- |
| COc1ccc(C(c2c(C)n(C)n(-c3ccccc3)c2=O)c2c(C)n(C)n(-c3ccccc3)c2=O)c(OC)c1OC | 4.27% (inactive) | – |
| COc1cccc(COC(=O)c2c(C)nn(-c3ccccc3)c2Cl)c1OC | -1.3% (inactive) | – |
| O=C(CC1(CC(=O)N2CCOCC2)CCCC1)Nc1ccccc1 | 1.1% (inactive) | – |
| Cc1[nH]n(-c2ccccc2)c(=O)c1C(C[N+](=O)[O-])c1ccc(F)cc1 (configuration not stated) | 1.46% (inactive) | – |
| Cc1c(C(c2cccc(O)c2)c2c(C)n(C)n(-c3ccccc3)c2=O)c(=O)n(-c2ccccc2)n1C | 0.66% (inactive) | – |
| Cc1[nH]n(-c2ccccc2)c(=O)c1N=Nc1ccccc1C(=O)N1CCOCC1 | -1.82% (inactive) | – |
| Cc1c(C(c2ccc([N+](=O)[O-])cc2)c2c(C)n(C)n(-c3ccccc3)c2=O)c(=O)n(-c2ccccc2)n1C | -2.74% (inactive) | – |
| Cc1[nH]n(-c2ccccc2)c(=O)c1N=Nc1ccccc1O | -2.22% (inactive) | – |
| Cc1c(C(c2ccc(C(=O)O)cc2)c2c(C)n(C)n(-c3ccccc3)c2=O)c(=O)n(-c2ccccc2)n1C | -3.92% (inactive) | – |
| Cc1[nH]n(-c2ccccc2)c(=O)c1C(c1ccccc1C(=O)O)c1c(C)[nH]n(-c2ccccc2)c1=O | -2.59% (inactive) | – |
| Cc1ccc(C(C[N+](=O)[O-])c2c(C)[nH]n(-c3ccccc3)c2=O)cc1 (configuration not stated) | 12.3% (inactive) | – |
| COC(=O)[C@@H]1C[C@@]2(O)[C@H](O)[C@H](O)[C@H](O)C[C@H]2N1Cc1cccc2ccccc12 | -3.14% (inactive) | – |
| Cc1nonc1CN(C)C(=O)CC1C(=O)NCCN1Cc1c(F)cccc1Cl (configuration not stated) | 0% (inactive) | – |
| Cc1ccc(OCc2cc(C(=O)N3CCCC(O)C3)no2)cn1 (configuration not stated) | 3.18% (inactive) | – |
| COc1ccc(-c2cc(C(F)(F)F)nc(NCc3cccs3)n2)cc1 | -0.64% (inactive) | – |
| Cc1csc(NC(=O)c2ccc(COc3ccccc3)o2)n1 | -0.81% (inactive) | – |
| COc1cccc(NC(=S)NC2CC3CCCC(C2)N3C2CCCC2)c1 (configuration not stated) | -6.24% (inactive) | – |
| CCCCCN(C(=O)CCC(=O)OCc1cccc(C(F)(F)F)c1)c1c(N)n(CCCC)c(=O)[nH]c1=O | -5.15% (inactive) | – |
| Cc1[nH][nH]c(=O)c1C(c1ccc(O)c([N+](=O)[O-])c1)c1c(C)[nH][nH]c1=O | 5.19% (inactive) | – |
| Cc1[nH]n(-c2cccc([N+](=O)[O-])c2)c(=O)c1-c1ccccc1 | -10.7% (inactive) | – |
| Cc1[nH]n(-c2ccccc2)c(=O)c1N=Nc1cccc([N+](=O)[O-])c1 | -3.97% (inactive) | – |
| O=c1c2cc([N+](=O)[O-])cc([N+](=O)[O-])c2[nH]n1-c1ccccc1 | 22.2% (inactive) | – |
| COc1ccc(-n2c3c(cc(C(=O)NC4CCSC4=O)c2=O)C(=O)CC(C)(C)C3)cc1 (configuration not stated) | 3.46% (inactive) | – |
| CC1(C)CC(=O)C=C(c2ccc3ccccc3c2)C1 | 6.35% (inactive) | – |
| CC1CCCN(CCC(=O)Nc2ccc3c(c2)CCC3)C1 (configuration not stated) | -0.41% (inactive) | – |
